Source: PubChem (National Center for Advancing Translational Sciences (NCATS))
CHX counter – counter-screen hit for Shiga toxin inhibitors, cycloheximide; cell reporter, cycloheximide protein synthesis inhibition counterscreen; max response, %; actives 12% (n = 300,000); in the data active = max response mostly above about 13%, no sharp cut-off; inactive = mostly below about 14%; also: read at 38.3 µM for the half of the compounds with a filed dose; 0% is about no effect
Shiga inhibitor – Shiga toxin inhibition; Vero cells, Shiga toxin protein synthesis inhibition reporter; inhibition, % at 38.7 µM; actives 9.2% (n = 290,000); AID 2315; in the data active = inhibition mostly above about 28%, no sharp cut-off; inactive = mostly below about 43%; also: 0% is about no effect
Sm TGR block – blocks Schistosoma mansoni thioredoxin glutathione reductase; Q962Y6; purified TGR, DTNB reduction, TNB absorbance 405 nm; Potency, µM (doses to about 114 µM), for inactives: at the top dose activity change, negative = inhibition, usual class: inhibitors; actives 3% (n = 360,000); also: potency is read from the fitted curve at half-maximal effect; % is scaled to controls: 0 for no effect and ±100 for the full control effect; nearly all actives have a fitted effect of over 60% in size
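TGR 20 nM + NADPH 100 uM (dispensed conc.), cpd preinc 15 min RT; start with NADPH (500 uM addition) then DTNB (15 mM addition). Kinetic TNB absorbance, 405 nm filter. Four-parameter Hill fit across titration.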
Giardia FBPA inh-1 – blocks Giardia fructose-bisphosphate aldolase activity; purified Giardia FBPA; actives 0.71% (n = 290,000); Potency, µM (series often up to 59.6 µM), without a hit: at the top dose activity, negative = inhibition, most hits filed as inhibitors; AID 2451; also: potency is read from the fitted curve at half-maximal effect; % is scaled to controls: 0 for no effect and ±100 for the full control effect; nearly all actives have a fitted effect of over 55% in size
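Giardia FBPA (40 nM reagent) was preincubated 10 min at RT with compound (up to 57.5 uM final), then substrate plus GAPDH/TPI/NAD/arsenate coupling system with diaphorase/resazurin was added; resorufin fluorescence (525/598 nm) was read after 20 min.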
Tb PYK inh – inhibitors of Trypanosoma brucei pyruvate kinase; actives 0.12% (n = 410,000); TbPYK enzyme, Kinase-Glo Plus ATP luminescence, 45 min; Potency, µM (top dose mostly 76.8 µM), without a hit: at the highest dose activity, negative = inhibition, usual class: inhibitors; also: potency is read from the fitted curve at half-maximal effect; % is scaled to controls: 0 for no effect and ±100 for the full control effect; nearly all actives have a fitted effect of over 50% in size
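Quantitative HTS: titrated library compounds versus trypanosomal pyruvate kinase in TEA buffer (pH 7.2) containing KCl, MgCl2, BSA and Tween-20. Reactions were initiated with ADP, 130 uM final. Kinase-Glo Plus luminescence was read after 45 min at RT.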
LmPK inh – inhibitors of Leishmania mexicana pyruvate kinase; Q27686; purified LmPK, Kinase-Glo ATP luminescence, 1 h; Potency, µM (doses to about 57.5 µM), for the others: at the highest dose activity change, negative = inhibition, usual class: inhibitors; actives 0.37% (n = 290,000); AID 1721; also: potency is read from the fitted curve at half-maximal effect; % is scaled to controls: 0 for no effect and ±100 for the full control effect
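ATP generated from ADP (0.1 mM) and PEP (0.5 mM) by 0.1 nM LmPK over 1 h at room temperature (pH 7.2 imidazole buffer) was detected by coupled luciferase luminescence. Values were normalized to uninhibited and no-enzyme wells.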
Giardia growth – blocks growth of Giardia lamblia trophozoites; Potency, µM (titrated, usually from 57.5 µM), for the others: at the highest dose activity change, negative = inhibition, hits mostly inhibitors; actives 5% (n = 1,500); shares compounds with Giardia FBPA inh-1; Giardia lamblia trophozoite growth inhibition;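 also: potency is read from the fitted curve at half-maximal effect; trophozoites exposed to compound for 48 h at 37 °C; % is scaled to controls: 0 for no effect and ±100 for the full control effect; nearly all actives have a fitted effect of over 70% in size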
Mammal cell tox – counter-screen for Giardia aldolase inhibitors: mammalian cell toxicity | AID 2786 | shares compounds with Giardia FBPA inh-1 | Potency, µM (highest dose often 57.5 µM), without a hit: at the highest dose viability change, negative = toxicity, actives largely listed as inhibitors | actives 4% (n = 1,500) | mammalian cell viability counter-screen, qHTS;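 also: Chinese hamster ovary cells used as mammalian cytotoxicity surrogate; viability measured as cellular ATP by luminescence; potency is read from the fitted curve at half-maximal effect; compound exposure lasted 48 h before reading; % is scaled to controls: 0 for no effect and ±100 for the full control effect; nearly all actives have a fitted effect of over 60% in size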
Giardia FBPA inh-2 – confirmation of Giardia fructose-bisphosphate aldolase inhibitors; shares compounds with Giardia FBPA inh-1; purified Giardia aldolase enzyme activity, qHTS; Potency, µM (top dose mostly 57.5 µM), inactives show at the highest dose activity change, negative = inhibition, usual class: inhibitors; actives 5% (n = 1,500); also: potency is read from the fitted curve at half-maximal effect; % is scaled to controls: 0 for no effect and ±100 for the full control effect; nearly all actives have a fitted effect of over 45% in size
Rabbit FBPA inh – selectivity test for Giardia aldolase inhibitors: rabbit aldolase. shares compounds with Giardia FBPA inh-1. actives 4% (n = 1,500). Potency, µM (highest dose often 57.5 µM), inactives show at the top dose activity, negative = inhibition, actives largely listed as inhibitors. Rabbit muscle FBPA enzyme inhibition, selectivity counter-screen; also: potency is read from the fitted curve at half-maximal effect; % is scaled to controls: 0 for no effect and ±100 for the full control effect; nearly all actives have a fitted effect of over 60% in size
Target sequence (P00883 whole entry, looked up): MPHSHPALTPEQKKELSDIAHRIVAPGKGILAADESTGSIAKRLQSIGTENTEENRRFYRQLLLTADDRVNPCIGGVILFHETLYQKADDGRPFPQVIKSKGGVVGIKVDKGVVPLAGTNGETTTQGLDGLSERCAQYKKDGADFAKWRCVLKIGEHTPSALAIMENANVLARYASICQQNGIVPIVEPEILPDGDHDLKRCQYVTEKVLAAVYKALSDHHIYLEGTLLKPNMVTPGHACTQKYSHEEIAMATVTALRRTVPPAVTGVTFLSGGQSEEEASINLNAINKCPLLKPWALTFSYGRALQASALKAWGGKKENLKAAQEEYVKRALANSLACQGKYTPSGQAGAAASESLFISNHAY
GAPDH counter – counter-screen for Giardia aldolase inhibitors: GAPDH coupling enzyme. shares compounds with Giardia FBPA inh-1. GAPDH coupling enzyme counterscreen, biochemical, qHTS. Potency, µM (top dose mostly 57.5 µM), without a hit: at the top dose activity change, negative = inhibition, hits mostly inhibitors. actives 6% (n = 1,500). AID 2795; also: potency is read from the fitted curve at half-maximal effect; % is scaled to controls: 0 for no effect and ±100 for the full control effect; nearly all actives have a fitted effect of over 55% in size
Active calls of the source: *; ? = inconclusive; · = no result given; ! = not confirmed by another sample; [ ] = another dose, or the depositor's remark. Many of the other results were omitted from the sample, so hits are more common in it than they were. Unless noted, calls follow the shape of the dose curve; as a rule, active = well fitted curve in the direction sought with a large enough effect; inconclusive = small, poorly fitted or top-dose-only effect, or another doubt; inactive = no such curve, though single readings can be large; an effect the other way counts as inactive or inconclusive.

SMILES	CHX counter	Shiga inhibitor	Sm TGR block	Giardia FBPA inh-1	Tb PYK inh	LmPK inh	Giardia growth	Mammal cell tox	Giardia FBPA inh-2	Rabbit FBPA inh	GAPDH counter
CCN(CC)c1ccc(NC(=O)c2c(OC)cccc2OC)c(C)c1	9	-17	2%	-8%	-1%	5%	·	·	·	·	·
Cc1ccc(OCCOCCN2CCN(C)CC2)c(C(C)(C)C)c1	-2	-13	-14%	13µM*	15%	-1%	8%	6%	-1%	5%	6%
C=CCN1C(=O)C(CC(C)C)NC1=S (stereo not drawn)	-1	-6	·	1%	-2%	·	·	·	·	·	·
CC1CN(CCOCCOc2ccccc2-c2ccccc2)CC(C)O1 (stereo not drawn)	-2	·	?	11µM*	25%	5%	-8%[10.4 µM]	-1%	1%	1%	10%
CCCCc1nc2c(c3c1C[C@H](C)OC3)CN(C(=O)Cc1cccc(OC)c1)CC2	·	·	·	1%[12.9 µM]	·	-3%[11.5 µM]	·	·	·	·	·
CN(C)S(=O)(=O)c1cccc(-n2sc3ccccc3c2=O)c1	17	40	?	14µM*	4µM*	-2%	?	?	-5%	22µM*	-15%
CS(=O)(=O)N1CCC2(CCN(C(=O)Nc3cccc(C#N)c3)CC2)CC1	·	·	·	1%	-5%	·	·	·	·	·	·
O=C(NC(=S)N(CCO)Cc1ccccc1)c1ccc(S(=O)(=O)N2CCCC2)cc1	-2	-4	13%	8.9µM*	-1%	4%	0%[10.4 µM]	7%	4%	8%	10%
CC(=O)c1sc(-c2ccccc2)cc1N	14	35	-3%	1%	3%	3%	·	·	·	·	·
CN(c1ccccc1)S(=O)(=O)c1ccc(C(=O)Nc2nnc(C3CC3)o2)cc1	0	-14	4%	4.5µM*	-3%	7%	-14%[38.3 µM]	?	-4%	7%	-6%
O=C(Nc1nnc(-c2ccncc2)o1)c1ccccc1	14	26	3%	16µM*	-23%	7%	8.9µM*	2%	3%	-3%	-4%
COC(=O)c1cc(=O)c2c(C)nc(C(Cl)(Cl)Cl)nc2[nH]1	1	-1	-21%	20µM*	-11%	-6%	-21%	-18%	-3%	-5%	-23%
C=CCNCCCOc1ccc(Cl)cc1C(C)(C)C	-3	-7	·	18µM*	21%	-1%	7%	-25%	-15%	-14%	-16%
Cc1cc(C)c2nc(-c3ccccn3)cc(C(=O)NCCc3ccc(S(N)(=O)=O)cc3)c2c1	-4	-17	5%	18µM*	-16%	9%	3%[10.4 µM]	-1%	-1%	3%	15%
CC(C)OC(=O)c1c(-c2ccccc2)c(-c2ccccc2)nn(C)c1=O	-4	1	-4%	·	-3%	·	·	·	·	·	·
COC(=O)CSc1nnc(C)n1-c1ccc(C)cc1	-2	-1	-1%	0%	-1%	-9%	·	·	·	·	·
O=C(N/N=C/c1cc2c(cc1Br)OCO2)c1cc2ccccc2o1	20	12	-6%	23%	1%	0%	·	·	·	·	·
O=C(NCCc1ccc(Cl)cc1)C1CCN(S(=O)(=O)c2ccc3[nH]ccc3c2)CC1	·	·	0%	·	-2%	·	·	·	·	·	·
